S1P4 antagonist: S1P4 receptor antagonists, primary screen, cell-based; S1P4-expressing cells, antagonist mode, reporter read-out; inhibition, % at 4.98 µM; 0.26% of 220,000 active; in the data active = inhibition above about 29%
Target sequence (O95977 whole entry, looked up): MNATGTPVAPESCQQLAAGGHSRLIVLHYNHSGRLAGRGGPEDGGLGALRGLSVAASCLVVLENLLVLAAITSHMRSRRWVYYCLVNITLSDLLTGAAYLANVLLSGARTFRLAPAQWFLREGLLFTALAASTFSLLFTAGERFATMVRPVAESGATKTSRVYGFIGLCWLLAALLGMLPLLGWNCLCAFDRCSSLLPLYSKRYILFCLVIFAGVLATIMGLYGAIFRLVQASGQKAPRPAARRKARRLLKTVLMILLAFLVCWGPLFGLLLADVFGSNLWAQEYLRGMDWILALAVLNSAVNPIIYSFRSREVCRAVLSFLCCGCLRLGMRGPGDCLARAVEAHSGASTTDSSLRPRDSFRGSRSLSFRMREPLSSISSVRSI
S1P4 ag: S1P4 receptor agonists, primary screen, cell-based. Sphingosine 1-phosphate receptor 4 (Homo sapiens), O95977. S1P4-expressing cell line, agonist reporter assay. activation, % at 4.98 µM. 0.35% of 220,000 active. AID 1509, 2009; in the data active = activation above about 11%
Hsp70 activator: Hsp70 transcriptional activators, primary screen, cell-based, HeLa, Hsp70 promoter luciferase, luminescence, 10 µM. HeLa Hsp70 promoter luciferase reporter; scaled: vehicle 0, proteasome-inhibitor control 100%. activation, % at 10 µM. 0.04% of 200,000 active. AID 1203, 2008;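 active = activation above the mean across all tested compounds plus 3 SD, cutoff set per campaign, cut at about 5.5% in these data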
CHOP inhibitor: inhibitors of CHOP promoter induction, primary screen, cell-based, unfolded protein response, luciferase reporter. CHO-K1 CHOP-promoter luciferase, tunicamycin-induced, 15-18 h. inhibition, % at 10 µM. 3.8% of 220,000 active. AID 2732, 2010;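 active = compounds that reduced the stress-induced luciferase reporter signal by more than about 70% of percent inhibition, limit read from the data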
A number is an active result; ! = a repeat was not active. In the library only some 4.2% were active in any assay of this set; here they are far more common.

Results for COc1ccc(-c2nc(C(N)=O)c3[nH]c(=O)n(-c4cccc(Cl)c4)c3n2)cc1OC ?
S1P4 antagonist: inactive; S1P4 ag: inactive; Hsp70 activator: inactive; CHOP inhibitor: 95

What do the screens show for `COc1ccc(C(=O)Oc2cccc(Nc3ncnc4ccccc34)c2)cc1OC`?
S1P4 antagonist: inactive; S1P4 ag: inactive; Hsp70 activator: inactive; CHOP inhibitor: inactive

Results for CC(=O)Nc1cc2ccccc2oc1=O ?
S1P4 antagonist: inactive; S1P4 ag: inactive; Hsp70 activator: inactive; CHOP inhibitor: inactive

What do the screens show for `Cc1cc(NC(=O)CSc2nc(-c3cccs3)cc(C(F)(F)F)n2)no1`?
S1P4 antagonist: inactive; S1P4 ag: inactive; Hsp70 activator: inactive

Results for CS(=O)(=O)c1cc([N+](=O)[O-])c(Sc2nc3ccccc3[nH]2)c([N+](=O)[O-])c1 ?
S1P4 antagonist: inactive; S1P4 ag: inactive; Hsp70 activator: inactive; CHOP inhibitor: 80

How did O=C1ON=C(c2ccccc2)/C1=C/c1ccc(-c2ccccc2[N+](=O)[O-])o1 do in these assays?
S1P4 antagonist: inactive; S1P4 ag: inactive; Hsp70 activator: inactive; CHOP inhibitor: 104

Results for Cc1ccccc1C(=O)NC(=S)Nc1ccc(S(=O)(=O)N(C)c2ccccc2)cc1 ?
S1P4 antagonist: inactive; S1P4 ag: inactive; Hsp70 activator: inactive; CHOP inhibitor: 77

How did COc1ccc(-c2cc(C3CCN(c4cc(Cl)nc(N)n4)CC3)[nH]n2)cc1 do in these assays?
S1P4 antagonist: inactive; S1P4 ag: inactive; Hsp70 activator: inactive; CHOP inhibitor: 73.0

What do the screens show for `Cc1cc(NC(=O)c2ccccc2)c(Cl)cc1N`?
S1P4 antagonist: inactive; S1P4 ag: inactive; CHOP inhibitor: 72

How did COC(=O)c1ccc(NC(C)=O)o1 do in these assays?
S1P4 antagonist: inactive; S1P4 ag: inactive; Hsp70 activator: inactive; CHOP inhibitor: inactive

Results for O=c1[nH]c(-c2ccc(Cl)cc2)cs1 ?
S1P4 antagonist: inactive; S1P4 ag: inactive; Hsp70 activator: inactive; CHOP inhibitor: inactive

Results for CC(=O)c1nn(-c2cccc(Br)c2)cc1C(=O)c1ccccc1 ?
S1P4 antagonist: inactive; S1P4 ag: inactive; Hsp70 activator: inactive; CHOP inhibitor: 74.3

Results for Cc1ccc2c(c1)c(C)c(C)n2CC(O)Cn1nnc2ccccc21 (stereo unspecified) ?
S1P4 antagonist: inactive; S1P4 ag: inactive; Hsp70 activator: inactive; CHOP inhibitor: 83.7

Results for CCCCN(CCCC)C(=O)C[n+]1cccc(/C=N/O)c1 ?
S1P4 antagonist: inactive; S1P4 ag: inactive; Hsp70 activator: inactive; CHOP inhibitor: inactive

What do the screens show for `COc1ccc(NC(=O)CCCn2c(=S)[nH]c3ccccc3c2=O)cc1`?
S1P4 antagonist: inactive; S1P4 ag: inactive; Hsp70 activator: inactive; CHOP inhibitor: inactive

Results for Cc1ccc(NC(=O)CSCc2n[nH]c(=O)[nH]2)c(Br)c1 ?
S1P4 antagonist: inactive; S1P4 ag: inactive; Hsp70 activator: inactive; CHOP inhibitor: inactive

Results for CC(/C=C/C(=O)c1ccc(C)cc1)=C\c1ccccc1 ?
S1P4 antagonist: inactive; S1P4 ag: inactive; Hsp70 activator: inactive; CHOP inhibitor: 91

How did O=C(c1cc(C(=O)NCCc2ccccc2)c(=O)n(CCc2ccccc2)c1)c1cc(Cl)ccc1O do in these assays?
S1P4 antagonist: inactive; S1P4 ag: inactive; Hsp70 activator: inactive; CHOP inhibitor: 82.4

What do the screens show for `Cc1ccccc1CSc1nc(-c2ccccc2)cc(=O)[nH]1`?
S1P4 antagonist: inactive; S1P4 ag: inactive; Hsp70 activator: inactive; CHOP inhibitor: 87.2

How did O=C(Nc1ccsc1C(=O)NC1CCCCC1)c1ccc(F)cc1 do in these assays?
S1P4 antagonist: inactive; S1P4 ag: inactive; Hsp70 activator: inactive; CHOP inhibitor: 70.3

What do the screens show for `COc1nc(Nc2ccc(O)cc2)nc(OC(C(F)(F)F)C(F)(F)F)n1`?
S1P4 antagonist: inactive; S1P4 ag: inactive; Hsp70 activator: inactive; CHOP inhibitor: inactive

How did O=C(Nc1ccc(NC(=O)c2cccs2)cc1)c1ccc(Br)o1 do in these assays?
S1P4 antagonist: inactive; S1P4 ag: inactive; Hsp70 activator: inactive; CHOP inhibitor: 90.5

How did O=C(COc1ccc(/C=N/NC(=O)c2ccccc2O)cc1)Nc1ccc([N+](=O)[O-])cc1 do in these assays?
S1P4 antagonist: inactive; S1P4 ag: inactive; Hsp70 activator: inactive; CHOP inhibitor: 90.5

What do the screens show for `CO/N=C(\c1nonc1N)N1CCN(c2ccc([N+](=O)[O-])cc2Cl)CC1`?
S1P4 antagonist: inactive; S1P4 ag: inactive; Hsp70 activator: inactive; CHOP inhibitor: 73

How did NC(=NC(=O)c1ccc(OCC(F)(F)F)nc1)c1ccccc1 do in these assays?
S1P4 antagonist: inactive; S1P4 ag: inactive; CHOP inhibitor: inactive

What do the screens show for `CC(=O)c1sc(NC(=O)COc2ccccc2)nc1C`?
S1P4 antagonist: inactive; S1P4 ag: inactive; Hsp70 activator: inactive; CHOP inhibitor: inactive

What do the screens show for `Cc1ccc(CNC(=O)CCC(=O)c2cccs2)cc1`?
S1P4 antagonist: inactive; S1P4 ag: inactive; Hsp70 activator: inactive; CHOP inhibitor: inactive

What do the screens show for `N#C/C(=C(/O)COC(=O)c1ccc(O)cc1)c1nc2ccccc2[nH]1`?
S1P4 antagonist: inactive; S1P4 ag: inactive; CHOP inhibitor: inactive

Results for CS(=O)(=O)Nc1ccc(C2=NN(S(C)(=O)=O)C(c3ccccc3)C2)cc1 (stereo unspecified) ?
S1P4 antagonist: inactive; S1P4 ag: inactive; Hsp70 activator: inactive; CHOP inhibitor: inactive

Results for CC(/C=N/NC(=O)c1cc(-c2ccc(C)s2)[nH]n1)=C\c1ccccc1 ?
S1P4 antagonist: inactive; S1P4 ag: inactive; Hsp70 activator: inactive; CHOP inhibitor: 96

What do the screens show for `Cc1ccc2c(c1)Oc1ccc(NC(=O)CCCl)cc1C(=O)N2`?
S1P4 antagonist: inactive; S1P4 ag: inactive; Hsp70 activator: inactive; CHOP inhibitor: inactive

Results for CC(C)Oc1cc(NC(=O)CSCC(=O)Nc2cccc(C(F)(F)F)c2)c(Cl)cc1Cl ?
S1P4 antagonist: inactive; S1P4 ag: inactive; Hsp70 activator: inactive; CHOP inhibitor: 100.0

What do the screens show for `Cc1ccccc1Cn1c(C)cc(C)c(C#N)c1=O`?
S1P4 antagonist: inactive; S1P4 ag: inactive; Hsp70 activator: inactive; CHOP inhibitor: inactive

What do the screens show for `Cc1ccc(C(=O)NCCc2nc3ccccc3[nH]2)cc1[N+](=O)[O-]`?
S1P4 antagonist: inactive; S1P4 ag: inactive; Hsp70 activator: inactive; CHOP inhibitor: inactive

How did COc1ccc(CNCCC(c2ccc(F)cc2)c2ccc(OC(C)C)cc2)cc1OC (stereo unspecified) do in these assays?
S1P4 antagonist: inactive; S1P4 ag: inactive; CHOP inhibitor: 82

How did CCCCN(C)S(=O)(=O)c1ccc(C(=O)N=c2sc3cc(NC(C)=O)ccc3n2C)cc1 do in these assays?
S1P4 antagonist: inactive; S1P4 ag: inactive; Hsp70 activator: inactive; CHOP inhibitor: inactive

How did Nc1cc(=O)[nH]c(SCC(=O)N2N=C(c3ccc4ccccc4c3)CC2c2ccccc2)n1 (stereo unspecified) do in these assays?
S1P4 antagonist: inactive; S1P4 ag: inactive; CHOP inhibitor: 86

What do the screens show for `O=C(Nc1ccc(N=Nc2ccccc2)cc1)c1ccc(Cl)cc1Cl`?
S1P4 antagonist: inactive; S1P4 ag: inactive; Hsp70 activator: inactive; CHOP inhibitor: 77

How did COc1cc(CNC2CCCC2)cc(Cl)c1OCc1ccccc1Cl do in these assays?
S1P4 antagonist: inactive; S1P4 ag: inactive; Hsp70 activator: inactive; CHOP inhibitor: 74
